Compounds with a hit are over-represented: about 0.49% of the library has one in this group of screens.
S-ASM inh: Inhibitors of Secretory Acid Sphingomyelinase (S-ASM): qHTS; Sphingomyelin phosphodiesterase (Homo sapiens), P17405; Potency, µM (doses to about 57.5 µM), usual class: inhibitors; 340,000 compounds, 0.006% hits; placental ASM, HMU-PC fluorogenic substrate, 60 min
Target sequence (P17405 47-631 limits assumed): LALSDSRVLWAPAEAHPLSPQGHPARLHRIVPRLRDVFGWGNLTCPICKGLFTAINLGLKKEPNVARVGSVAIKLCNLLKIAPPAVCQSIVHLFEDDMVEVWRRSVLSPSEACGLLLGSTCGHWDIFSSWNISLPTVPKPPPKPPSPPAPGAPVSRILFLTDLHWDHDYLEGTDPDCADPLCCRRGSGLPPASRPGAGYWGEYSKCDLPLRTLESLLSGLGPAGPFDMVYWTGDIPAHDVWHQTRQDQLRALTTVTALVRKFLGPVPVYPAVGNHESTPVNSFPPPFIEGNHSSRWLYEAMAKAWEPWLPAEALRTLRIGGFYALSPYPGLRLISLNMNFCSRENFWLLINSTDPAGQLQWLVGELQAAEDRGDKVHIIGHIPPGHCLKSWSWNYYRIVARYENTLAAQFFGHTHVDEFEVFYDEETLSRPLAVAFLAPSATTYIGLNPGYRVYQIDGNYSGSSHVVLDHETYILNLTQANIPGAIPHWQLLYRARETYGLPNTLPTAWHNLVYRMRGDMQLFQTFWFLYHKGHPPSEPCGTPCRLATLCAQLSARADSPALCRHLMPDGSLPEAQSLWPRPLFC
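Human placenta-derived ASM enzyme was preincubated with compound for 10 minutes at room temperature, then given fluorogenic substrate HMU-PC0 (9 uM final) for 60 minutes at 37 °C; a pH 10 stop preceded fluorescence reading at Ex 386/Em 447 nm.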
BCR signal inh: qHTS Assay to Find Inhibitors of Chronic Active B-Cell Receptor Signaling. Potency, µM (doses to about 46.1 µM), actives largely listed as inhibitors. 340,000 compounds, 0.05% hits. AID 493014, 2011. ABC-DLBCL IkBa-CBG/CBR reporter, luminescence ratio, 4 h; active = well fitted inhibition curve with a large enough effect in the signal ratio, with a control signal flat, not every such curve was filed as active; inconclusive = small, poorly fitted or top-dose-only effect, or effect the other way, or a change in a side signal; the % refers to the signal ratio
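Doxycycline induced both beetle luciferases in TMD8 lymphoma cells; IKK-driven degradation limits the IkappaBalpha-fused green signal, while red luminescence normalises for cell number and nonspecific effects. Compounds tested up to 46 uM, 4 hrs.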
TCR activator: Activators of T cell receptors: qHTS campaign | primary human leukocytes, anti-CD3, IL-2 HTRF, 48 h | 330,000 tested, under 10 active | Potency, µM (highest dose often 9.22 µM), most hits filed as activators
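HTRF read-out of IL-2 secretion: europium cryptate donor excited at 320nm, d2 acceptor emission at 665nm. Cells were primary human leukocytes incubated 48 hr with compounds and a-CD3 beads, supplying TCR signal only.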
Tb PFK block: qHTS Assay to Find Inhibitors of T. brucei phosphofructokinase | ATP-dependent 6-phosphofructokinase (Trypanosoma brucei brucei), O15648 | T. brucei PFK, ADP-Glo luminescence | Potency, µM (highest dose often 57.5 µM), most hits filed as inhibitors | 330,000 compounds, 0.17% hits; note: nearly all actives have a fitted effect of over 60% in size
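Activity is normalized to no-enzyme wells (full inhibition) and 1.25 nM enzyme wells (no inhibition). Reaction: 0.5 mM F6P, 0.1 mM ATP, 45 min RT, ADP-Glo luminescence; concentration-response curves fitted and classed by quality.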
CCT chaperon mod: High-Throughput Screening for Modulators of Cytosolic Chaperonin Activity; purified chaperonin ATPase assay, HTRF ADP detection, 30 min; activity change, % (test concentration not listed), hits read low; 360,000 compounds, 0.3% hits; AID 651819, 2012; in the data active = activity change below about -30%
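TRiC at 40 or 20 nM final (batch-dependent) in 30 mM Tris pH 7.4, 100 mM KCl, 5 mM MgCl2, 1 mM DTT, with compound at single 76 uM and 10 uM ATP, 30 min at 37 deg C. ADP detected by HTRF Transcreener, 665/615 ratio.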
A number is an active result; . = inactive; ? = inconclusive; / = no result shown. Unless noted, calls come from the whole dose curve; as a rule, active = well fitted curve in the direction sought with a large enough effect; inconclusive = small, poorly fitted or top-dose-only effect, or another doubt; inactive = no such curve, though single readings can be large; an effect the other way counts as inactive or inconclusive.

SMILES | S-ASM inh | BCR signal inh | TCR activator | Tb PFK block | CCT chaperon mod
O=C(NC1CC(=O)N(c2cccc(F)c2)C1)c1ccc(Br)o1 (stereo unspecified) | / | . | / | / | /
Cc1cnc2c(c1SCC(=O)NCc1ccc(F)cc1)c(=O)n(C)c(=O)n2C | / | . | / | / | /
O=C(N/N=C/c1ccc(O)cc1O)/C(=C/c1ccccc1)CCO | / | ? | . | . | -35
COc1ccc(Nc2nc(-c3c(C)nc4ncccn34)cs2)cc1 | . | 3.5µM | . | . | .
C=CCN1C(=O)/C(=C\c2ccc(OC(=O)c3ccco3)c(OC)c2)SC1=S | . | ? | . | . | -84
Cc1ccc(CNC(=O)c2c(Nc3ccccc3C)sc(C(=O)c3ccc(F)cc3)c2N)cc1 | / | 22µM | / | / | /
CC(=O)Nc1ccc(-c2cn3ccsc3n2)cc1 | . | ? | . | . | .
O=c1cc(-c2ccccc2)[nH]c2ccccc12 | . | 11µM | . | . | .
Cc1c(O)ccc(C(=O)CN2CCN(Cc3ccccc3)CC2)c1O | . | ? | . | . | -56
O=[N+]([O-])c1ccccc1/C=N\Nc1nccs1 | . | . | . | . | .
COc1ccc(Nc2cc3n(c(=O)n2)CCc2cc(OC)c(OC)cc2-3)cc1 | . | ? | . | . | .
c1cn2cc(-c3ccc4c(c3)OCO4)nc2s1 | . | . | . | . | -63
COC(=O)c1cc2oc(C)cc2n1Cc1ccc(Cl)cc1 | / | . | / | / | /
CCOCCCNC(=O)C(=O)Nc1c2c(nn1-c1ccccc1)CSC2 | / | . | / | / | /
Cn1c(SCC(=O)Nc2ccc(N3CCOCC3)cc2)nnc1-c1ccccc1 | . | . | . | . | -35
COc1ccc(C2=NS(=O)(=O)N(C)C(C(=O)N3CCC(C(N)=O)CC3)=C2)cc1 | . | . | . | . | -67
O=[N+]([O-])c1ccc(C(c2sc3nc(-c4ccco4)nn3c2O)N2CCC3(CC2)OCCO3)cc1 (stereo unspecified) | / | . | / | / | /
O=C(NCC(c1ccco1)S(=O)(=O)c1cccs1)c1c(F)cccc1F (stereo unspecified) | / | . | / | / | /
CCC(=O)OCCNc1cc(SCCC(=O)OC)c2nonc2c1[N+](=O)[O-] | . | ? | . | . | .
O=C(NC(=S)N1CCOCC1)c1ccc([N+](=O)[O-])cc1 | . | 23µM | . | . | .
COCCN(CCOC)c1ncnc2c1c(-c1ccccc1)cn2-c1ccc(C)c(Cl)c1 | / | . | / | / | /

Screens from PubChem.
